Ten molecules from PubChem BioAssay (NCI) can be followed below.

Experiment [1] can be described thus: NCI Yeast Anticancer Drug Screen. Data for the rad50 strain (AID 155).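 Also: 0% = growth of vehicle-only cultures of the same strain.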 Conditions: S. cerevisiae rad50 strain growth inhibition, active compounds read high. Summed up:
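Genetically altered yeast (DNA repair pathway); compound treatment; growth inhibition vs vehicle ctrl.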

A short description of experiment [2]: NCI Yeast Anticancer Drug Screen. Data for the mec2-1 strain (AID 157). The following applies: S. cerevisiae mec2-1 strain, active compounds read high. Summed up: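 Using mec2-1 yeast: add compound, measure growth, express inhibition versus vehicle-treated cultures.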
The nature of experiment [3]: NCI Yeast Anticancer Drug Screen. Data for the sgs1 mgt1 strain (AID 161).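 Also: 0% = growth of cultures given vehicle only.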 Conditions: S. cerevisiae sgs1 mgt1 strain, active compounds read high. Summed up: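 Growth of a repair-deficient yeast mutant was monitored after compound treatment and expressed as inhibition relative to vehicle-treated cultures.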
Experiment [4] in a line: NCI Yeast Anticancer Drug Screen. Data for the cln2 rad14 strain (AID 165).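 Also: 0% = growth equal to vehicle treated cultures.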 The following applies: S. cerevisiae cln2 rad14 strain, active compounds read high. The method, boiled down: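 Yeast strain cln2 rad14, bearing defects in cell cycle control and DNA repair, serves as the test system; values reflect growth inhibition compared with vehicle.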
Experiment [5] is described as follows: NCI Yeast Anticancer Drug Screen. Data for the bub3 strain (AID 167). The following applies: S. cerevisiae bub3 mutant strain, active compounds read high. Summed up:
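Yeast carrying a defined mutation is treated with each compound, and growth is compared with that of vehicle-exposed cells to give inhibition.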

Experiment [6] is described as follows: NCI Yeast Anticancer Drug Screen. Data for the mlh1 rad18 strain (AID 175). The following applies: S. cerevisiae mlh1 rad18 strain growth inhibition, active compounds read high. Summed up:
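Steps: expose repair-defective yeast to compound; measure growth; express inhibition against vehicle-treated controls.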

[7] abbreviates: at 5.0 µM (retest, dose inferred, filed as 0.5).
Where [8] appears, read: at 50.0 µM (retest, dose inferred, filed as 5.0).

SMILES strings stand for the structures. Compounds without any hit were thinned out: in the full panel of roughly 79,000, 15% have a hit. Values without a mark were called inactive. Activity calls are given as the source filed them. Rule as the data show it: active = growth inhibition above about 70%; inactive = the rest.

For the molecule `O=C(O)/C=C/C(=O)NNc1nc2ccccc2s1`, the growth inhibition in experiment [1] (setting [7]) is -4%; in experiment [1] (setting [8]) it was -1%; in experiment [1] (at 50.0 µM) it was 23.1%; in experiment [2] (setting [7]) it was -9%; in experiment [2] (setting [8]), 2%; in experiment [2] (at 50.0 µM), -5.25%. The growth inhibition in experiment [3] (setting [7]) was 0%; in experiment [3] (setting [8]), -25%; in experiment [3] (at 50.0 µM), 50.3%; in experiment [4] (setting [7]), -25%; in experiment [4] (setting [8]), 1%; in experiment [4] (at 50.0 µM), 23.1%. The growth inhibition in experiment [5] (setting [7]) is -31%; in experiment [5] (setting [8]) it was -21%; in experiment [5] (at 50.0 µM), -13.2%; in experiment [6] (setting [7]), -7%; in experiment [6] (setting [8]), 20%; in experiment [6] (at 50.0 µM), 70.2% (active).
With `O=C1OC(c2ccccc2)=N/C1=C\c1ccc(Oc2ccc(Cl)c(Cl)c2)cc1`, the growth inhibition in experiment [1] (setting [7]) is 8%; in experiment [1] (setting [8]), 8%; in experiment [1] (at 50.0 µM), 69.4%; in experiment [2] (setting [7]) it was 14%; in experiment [2] (setting [8]), 14%; in experiment [2] (at 50.0 µM), 61.5%. In addition, the growth inhibition in experiment [3] (setting [7]) was 0%; in experiment [3] (setting [8]), 0%; in experiment [3] (at 50.0 µM), 74.8% (active); in experiment [4] (setting [7]), -2%; in experiment [4] (setting [8]), -2%; in experiment [4] (at 50.0 µM), 46%. Further, the growth inhibition in experiment [5] (setting [7]) was -1%; in experiment [5] (setting [8]), -1%; in experiment [5] (at 50.0 µM) it was 69.7%; in experiment [6] (setting [7]), -4%; in experiment [6] (setting [8]) it was -4%; in experiment [6] (at 50.0 µM), 52.4%.
As for `Cc1ccc(C(=O)OCCN2CCOCC2)c([N+](=O)[O-])c1OCc1ccccc1`, the growth inhibition in experiment [1] (setting [7]) was 14%; in experiment [1] (setting [8]), 61%; in experiment [1] (at 50.0 µM), 73.2% (active); in experiment [2] (setting [7]), 18%; in experiment [2] (setting [8]) it was 46%; in experiment [2] (at 50.0 µM), 63.4%. Besides, the growth inhibition was 13% in experiment [3] (setting [7]); 81% (active) in experiment [3] (setting [8]); 84.7% (active) in experiment [3] (at 50.0 µM); 11% in experiment [4] (setting [7]); 28% in experiment [4] (setting [8]); 6.7% in experiment [4] (at 50.0 µM). The growth inhibition in experiment [5] (setting [7]) was 11%; in experiment [5] (setting [8]) it was 65%; in experiment [5] (at 50.0 µM) it was 68.5%; in experiment [6] (setting [7]) it was 10%; in experiment [6] (setting [8]), 58%; in experiment [6] (at 50.0 µM), 78.3% (active).
`COc1ccccc1NC(=O)CC(=O)N1N=C(c2ccccc2)C(N=Nc2ccc(Cl)cc2)C1=O` (stereo not given): the growth inhibition in experiment [1] (setting [7]) was 20%; in experiment [1] (setting [8]), 20%; in experiment [1] (at 50.0 µM), -5.1%; in experiment [2] (setting [7]) it was 21%; in experiment [2] (setting [8]), 21%; in experiment [2] (at 50.0 µM) it was 0.6%. Besides, the growth inhibition in experiment [3] (setting [7]) is 25%; in experiment [3] (setting [8]) it was 25%; in experiment [3] (at 50.0 µM) it was -2%; in experiment [4] (setting [7]), 12%; in experiment [4] (setting [8]), 12%; in experiment [4] (at 50.0 µM) it was -41.2%. Also, the growth inhibition in experiment [5] (setting [7]) is 15%; in experiment [5] (setting [8]), 15%; in experiment [5] (at 50.0 µM) it was 1%; in experiment [6] (setting [7]), 6%; in experiment [6] (setting [8]), 6%; in experiment [6] (at 50.0 µM), -8.05%.
Take `CCn1c2ccccc2c2ccc(C3C(C(=O)OC)=C(C)NC(C)=C3C(=O)OC)cc21`: the growth inhibition in experiment [1] (setting [7]) is -3%; in experiment [1] (setting [8]) it was 8%; in experiment [1] (at 50.0 µM) it was 79.4% (active); in experiment [2] (setting [7]), -14%; in experiment [2] (setting [8]), 14%; in experiment [2] (at 50.0 µM), 76% (active). In addition, the growth inhibition in experiment [3] (setting [7]) was -2%; in experiment [3] (setting [8]), 9%; in experiment [3] (at 50.0 µM) it was 80.8% (active); in experiment [4] (setting [7]), -14%; in experiment [4] (setting [8]), 26%; in experiment [4] (at 50.0 µM), 83.2% (active). In addition, the growth inhibition was -6% in experiment [5] (setting [7]); 15% in experiment [5] (setting [8]); 85% (active) in experiment [5] (at 50.0 µM); 1% in experiment [6] (setting [7]); 8% in experiment [6] (setting [8]); 85% (active) in experiment [6] (at 50.0 µM).
Turning to `COc1cc(/C=C/C(=N\NC(=O)c2ccccc2)c2sc(Nc3ccc(Cl)c(Cl)c3)nc2C)ccc1O`, the growth inhibition was 49% in experiment [1] (setting [7]); 49% in experiment [1] (setting [8]); 91.2% (active) in experiment [1] (at 50.0 µM); 29% in experiment [2] (setting [7]); 29% in experiment [2] (setting [8]); 89.8% (active) in experiment [2] (at 50.0 µM). Moreover, the growth inhibition was 52% in experiment [3] (setting [7]); 52% in experiment [3] (setting [8]); 89.7% (active) in experiment [3] (at 50.0 µM); 14% in experiment [4] (setting [7]); 14% in experiment [4] (setting [8]); 88.2% (active) in experiment [4] (at 50.0 µM). For the same molecule, the growth inhibition is 28% in experiment [5] (setting [7]); 28% in experiment [5] (setting [8]); 90.5% (active) in experiment [5] (at 50.0 µM); 30% in experiment [6] (setting [7]); 30% in experiment [6] (setting [8]); 88.9% (active) in experiment [6] (at 50.0 µM).
Turning to `CCN(CC)CCOc1ccc(/C(C#N)=C/c2ccc3ccccc3c2)cc1`, the growth inhibition in experiment [1] (setting [7]) was 38%; in experiment [1] (setting [8]), 99% (active); in experiment [1] (at 50.0 µM), 99.5% (active); in experiment [2] (setting [7]), 30%; in experiment [2] (setting [8]), 99% (active); in experiment [2] (at 50.0 µM) it was 99.5% (active). Besides, the growth inhibition in experiment [3] (setting [7]) is 73% (active); in experiment [3] (setting [8]) it was 100% (active); in experiment [3] (at 50.0 µM), 99.2% (active); in experiment [4] (setting [7]), 28%; in experiment [4] (setting [8]), 99% (active); in experiment [4] (at 50.0 µM) it was 99.5% (active). The growth inhibition in experiment [5] (setting [7]) is 53%; in experiment [5] (setting [8]) it was 99% (active); in experiment [5] (at 50.0 µM), 99.4% (active); in experiment [6] (setting [7]) it was 35%; in experiment [6] (setting [8]) it was 99% (active); in experiment [6] (at 50.0 µM), 99.2% (active).
On to `O=C(/N=C1\N=Nc2nc(C(C(=O)c3cccs3)c3nc4n(c3O)/C(=N/C(=O)Nc3ccc(Cl)cc3)N=N4)c(O)n21)Nc1ccc(Cl)cc1` (stereo not given), for which the growth inhibition in experiment [1] (setting [7]) was -22%; in experiment [1] (setting [8]), 5%; in experiment [1] (at 50.0 µM), 38.7%; in experiment [2] (setting [7]) it was -12%; in experiment [2] (setting [8]), 23%; in experiment [2] (at 50.0 µM), 63.4%. Also, the growth inhibition in experiment [3] (setting [7]) is -1%; in experiment [3] (setting [8]), 7%; in experiment [3] (at 50.0 µM), 66.2%; in experiment [4] (setting [7]), -33%; in experiment [4] (setting [8]), 7%; in experiment [4] (at 50.0 µM), 63.6%. For the same molecule, the growth inhibition is -38% in experiment [5] (setting [7]); 27% in experiment [5] (setting [8]); 66.8% in experiment [5] (at 50.0 µM); -27% in experiment [6] (setting [7]); 43% in experiment [6] (setting [8]); 49.3% in experiment [6] (at 50.0 µM).
Regarding `NC(=O)C(=O)N/N=C/c1ccc([N+](=O)[O-])o1`, the growth inhibition in experiment [1] (setting [7]) was 14%; in experiment [1] (setting [8]), 49%; in experiment [1] (at 50.0 µM) it was 32.4%; in experiment [2] (setting [7]) it was 6%; in experiment [2] (setting [8]), 31%; in experiment [2] (at 50.0 µM), 25.4%. The growth inhibition in experiment [3] (setting [7]) was 2%; in experiment [3] (setting [8]) it was 42%; in experiment [3] (at 50.0 µM), 71.7% (active); in experiment [4] (setting [7]), -1%; in experiment [4] (setting [8]), 18%; in experiment [4] (at 50.0 µM) it was 2.8%. Besides, the growth inhibition was 37% in experiment [5] (setting [7]); 35% in experiment [5] (setting [8]); 14.3% in experiment [5] (at 50.0 µM); 16% in experiment [6] (setting [7]); 65% in experiment [6] (setting [8]); 56.1% in experiment [6] (at 50.0 µM).
On to `COc1ccc(Cl)c(-c2cc(OC)c(N=N/C(=N/Nc3ccc([N+](=O)[O-])cc3)c3ccc([N+](=O)[O-])cc3)cc2Cl)c1`, for which the growth inhibition in experiment [1] (setting [7]) is 95% (active); in experiment [1] (setting [8]), 19%; in experiment [1] (at 50.0 µM), 70.9% (active); in experiment [2] (setting [7]), 98% (active); in experiment [2] (setting [8]) it was 4%; in experiment [2] (at 50.0 µM) it was 45.5%. The growth inhibition in experiment [3] (setting [7]) was 44%; in experiment [3] (setting [8]) it was -18%; in experiment [3] (at 50.0 µM) it was 60.2%; in experiment [4] (setting [7]), 74% (active); in experiment [4] (setting [8]) it was 0%; in experiment [4] (at 50.0 µM), 50.2%. The growth inhibition in experiment [5] (setting [7]) is 99% (active); in experiment [5] (setting [8]), 5%; in experiment [5] (at 50.0 µM), 44.5%; in experiment [6] (setting [7]), 98% (active); in experiment [6] (setting [8]) it was 17%; in experiment [6] (at 50.0 µM), 76.1% (active).
